Potency and outcome data for ten compounds are collected here from PubChem BioAssay (Tox21).

The nature of experiment [1]: qHTS assay to identify small molecule agonists of the vitamin D receptor (VDR) signaling pathway - cell viability counter screen (AID 743224). Further: nearly all actives have a fitted effect of over 50% in size. Further: potency means the concentration at half of the fitted maximal effect. The essentials:
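Here cell health was gauged by luminescent ATP detection (CellTiter-Glo, 30 min RT) in VDR-bla cells that had been incubated with test compounds for 16 h at 37C and 5% CO2.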
A general note: In qHTS, concentration-response curves come from the screen itself.

Experiment [2] is described as follows: qHTS assay to identify small molecule antagonists of the vitamin D receptor (VDR) signaling pathway - cell viability counter screen (AID 743225). Further: nearly all actives have a fitted effect of over 50% in size. Further: potency means the concentration at half of the fitted maximal effect. The essentials:
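Cells (VDR-UAS-bla HEK 293T) are plated, rested 4 h at 37C, dosed with compound and 3 nM final 1-alpha,25-dihydroxy vitamin D3, and incubated 16 h. Viability is taken from CellTiter-Glo luminescence in the reporter wells.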

Experiment [3] can be described thus: qHTS assay to identify small molecule agonists of the NFkB signaling pathway - cell viability counter screen (AID 1159515; calls by dose curve; further: nearly all actives have a fitted effect of over 55% in size; further: potency means the concentration at half of the fitted maximal effect). In short, it runs like this:
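5 hr compound treatment of NFkB-bla ME-180 cells (2,000/well, seeded overnight beforehand), followed by reporter substrate for 1.5 hr. CellTiter-Glo added afterward; luminescence after 30 min RT.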

Experiment [4] can be described thus: qHTS assay to identify small molecule agonists of the endoplasmic reticulum stress response signaling pathway - cell viability counter screen (AID 1159517; calls by dose curve; further: nearly all actives have a fitted effect of over 50% in size; further: potency means the concentration at half of the fitted maximal effect). In short, it runs like this:
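ESRE-bla HeLa cells, 1,500 per well, seeded overnight then treated with compounds for 5 hr at 37 C. After the beta-lactamase read, viability in the same wells is measured by CellTiter-Glo luminescence after 30 min at room temperature.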

A short description of experiment [5]: qHTS assay to identify small molecule antagonists of the retinoid-related orphan receptor gamma (ROR-gamma) signaling pathway - cell viability counter screen (AID 1159520). Further: nearly all actives have a fitted effect of over 50% in size. Further: potency means the concentration at half of the fitted maximal effect. The essentials: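 Tet-on ROR gamma CHO cells were given compounds for 2 hr, then doxycycline hyclate at 1 uM final, and incubated 16 hr at 37 C. Viability was measured as ATP content by CellTiter-Glo luminescence.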

Experiment [6] concerns the target Nuclear receptor ROR-gamma (Homo sapiens) (UniProt P51449). Nature of the experiment: qHTS assay to identify small molecule antagonists of the retinoid-related orphan receptor gamma (ROR-gamma) signaling pathway (AID 1159521; further: nearly all actives have a fitted effect of over 50% in size; further: potency means the concentration at half of the fitted maximal effect). The essentials:
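RORγ antagonism is scored from reduced reporter luminescence in Tet-on CHO cells. Induction used 1 uM final doxycycline hyclate for 16 h at 37 C, following a 2 h compound exposure.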

Experiment [7] in a line: qHTS assay to identify small molecule agonists of the AP-1 signaling pathway - cell viability counter screen (AID 1159525; calls by dose curve; further: nearly all actives have a fitted effect of over 55% in size; further: potency means the concentration at half of the fitted maximal effect). In short, it runs like this: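 AP-1-bla ME-180 cells in Opti-MEM with 0.5% dialyzed FBS, compound exposure 5 h at 37 C in 15-point titration. Viability read in the same wells as ATP content by CellTiter-Glo luminescence, normalised to tetra-n-octylammonium bromide and DMSO controls.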

The nature of experiment [8]: qHTS assay to identify small molecule agonists of the RXR signaling pathway - cell viability counter screen (AID 1159529). Further: nearly all actives have a fitted effect of over 50% in size. Further: potency means the concentration at half of the fitted maximal effect. In short, it runs like this:
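Cell viability is measured by CellTiter-Glo luminescence, 30 min at room temperature, in wells already read for beta-lactamase. Engineered HEK 293T cells (RXR-alpha-UAS-bla) are dosed 16 hr at 37 C. Tetraoctyl ammonium bromide serves as positive control.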

Experiment [9] can be described thus: qHTS assay to identify small molecule antagonists of the retinoid acid receptor (RAR) signaling pathway - cell viability counter screen (AID 1159551). Further: nearly all actives have a fitted effect of over 35% in size. Further: potency means the concentration at half of the fitted maximal effect. In short, it runs like this: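 Seed C3RL4 cells; next day add compound, then retinol to 1 uM final; incubate 6 h at 37 C; add CellTiter-Glo; read luminescence after 30 min at RT.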
Experiment [10] can be described thus: qHTS assay to identify small molecule agonists of the endoplasmic reticulum stress response signaling pathway (AID 1159516; active means well fitted activation curve with a large enough effect in the signal ratio in the repeat runs, not every such curve was filed as active; the % refers to the signal ratio). In short, it runs like this:
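Reporter HeLa cells (ESRE-beta-lactamase) underwent 5 hr compound incubation at 37 C and 5% CO2 in quantitative HTS format. Detection followed 2 hr of FRET substrate loading at room temperature.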

A short description of experiment [11]: qHTS assay to identify small molecule agonists of the AP-1 signaling pathway (AID 1159526; calls by dose curve).
Experiment [12] concerns the target Retinoic acid receptor RXR-alpha (Homo sapiens) (UniProt P19793). Put plainly: qHTS assay to identify small molecule agonists of the RXR signaling pathway (AID 1159527; calls by dose curve; further: nearly all actives have a fitted effect of over 35% in size; further: potency means the concentration at half of the fitted maximal effect). The essentials:
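qHTS of the Tox21 10K library in GeneBLAzer RXR-alpha HEK 293T cells carrying a beta-lactamase reporter […]; 16 hr treatment, 9-cis retinoic acid as agonist control, FRET read-out.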

The nature of experiment [13]: qHTS assay to identify small molecule antagonists of the retinoic acid receptor (RAR) signaling pathway (AID 1159552; further: nearly all actives have a fitted effect of over 50% in size; further: potency means the concentration at half of the fitted maximal effect). The essentials:
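Quantitative HTS in C3RL4 RARE-luciferase reporter cells. Compounds were added with 1 uM (final) retinol; luminescence was read after 6 hr.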

A short description of experiment [14]: qHTS assay to identify small molecule agonists of the retinoic acid receptor (RAR) signaling pathway (AID 1159553). The essentials:
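Activation of retinol signaling was monitored via a RARE luciferase reporter in C3RL4 cells. After 6 hr compound treatment at 37 C, detection reagent was added for 30 min at room temperature before luminescence reading.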

Experiment [15] in a line: qHTS assay to identify small molecule antagonists of the estrogen related receptor (ERR) signaling pathway - cell viability counter screen (AID 1224818).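 Further: series mostly up to about 46 µM; viability measured after 17.5 h of compound exposure.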 The essentials:
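In the same ERR cell assay, compound-treated wells (17.5 h, 37 C) were multiplexed with a fluorogenic viability reagent, CellTiter-Fluor, read after 30 min to flag cytotoxic substances.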

Experiment [16] in a line: qHTS assay to identify small molecule antagonists of the estrogen related receptor signaling pathway with the pleiotropic PPARgamma coactivator (PGC) cell viability counter screen (AID 1224822; further: series mostly up to about 46 µM). The essentials: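 Compounds in DMSO, with positive and negative controls, were applied to PGC/ERR cells (2,000/well) and left 17.5 h at 37 C before CellTiter-Fluor detection.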

In experiment [17] the test system is estrogen-related receptor alpha (ERRalpha) with PGC-1alpha coactivator, human. Nature of the experiment: qHTS assay to identify small molecule antagonists of the estrogen related receptor signaling pathway with the pleiotropic PPARgamma coactivator (PGC) (AID 1224821; calls by dose curve). The essentials: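 Luminescent read-out (One-Glo, 30 min at room temperature) following 18 h treatment of PGC/ERR cells at 37 C with compounds delivered in DMSO. Cells had settled 6 h at 37 C/5% CO2 before dosing.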

The nature of experiment [18]: qHTS assay to identify small molecule agonists of the estrogen related receptor signaling pathway with the pleiotropic PPARgamma coactivator (PGC) (AID 1224823). In short, it runs like this: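 Steps: plate PGC/ERR cells at 2,000 cells/well; incubate 6 h, 37 C/5% CO2; pin-transfer compounds (DMSO); incubate 18 h, 37 C; add One-Glo; 30 min RT; read luminescence.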

Several values for one entry are separate records, joined by “and”; a condition that tells them apart may be missing. Identical values can stand only once. Inconclusive results are not listed. A structure can be active in one record and inactive in another. Activity calls are given as the source filed them. Unless noted, the call rests on the fitted dose curve; in most records, active means well fitted curve in the direction sought with a large enough effect in the repeat runs; inconclusive means weak or mixed curves; inactive means no such curve, though single readings can be large; an effect the other way counts as inactive or inconclusive.

Retinoic acid receptor RXR-alpha (Homo sapiens), sequence (P19793 whole entry, looked up): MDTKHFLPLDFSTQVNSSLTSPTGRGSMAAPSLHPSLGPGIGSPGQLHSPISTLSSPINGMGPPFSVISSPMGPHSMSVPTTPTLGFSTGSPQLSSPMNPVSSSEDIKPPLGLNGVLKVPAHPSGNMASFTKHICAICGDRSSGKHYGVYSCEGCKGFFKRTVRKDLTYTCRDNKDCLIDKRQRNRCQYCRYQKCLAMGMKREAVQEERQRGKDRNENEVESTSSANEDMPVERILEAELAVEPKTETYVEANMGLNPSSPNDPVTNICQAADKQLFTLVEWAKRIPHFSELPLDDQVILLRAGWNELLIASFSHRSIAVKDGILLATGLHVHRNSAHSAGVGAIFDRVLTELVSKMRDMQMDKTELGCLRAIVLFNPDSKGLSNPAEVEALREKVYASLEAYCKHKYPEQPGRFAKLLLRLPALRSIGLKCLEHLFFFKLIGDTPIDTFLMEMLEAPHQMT

For the compound `CCCCCCCCCCCC[N+](C)(C)Cc1ccccc1`, the Potency is 27 µM (active) and 29.9 µM (active) and 13.3 µM (active) in experiment [1]; 19.1 µM (active) and 15 µM (active) and 21.3 µM (active) in experiment [2]; 53.9 µM (active) and 47.4 µM (active) and 23.9 µM (active) in [3]; 17 µM (active) and 21.2 µM (active) and 26.8 µM (active) in [4]; 67.3 µM (active) and 66.4 µM (active) and inactive in [5]; 47.6 µM (active) and 21.1 µM (active) in [6]. Moreover, the Potency in experiment [7] was 23.9 µM (active); in experiment [8] it was 6.78 µM (active) and 8.43 µM (active) and 1.69 µM (active); in experiment [9], 60 µM (active) and 74.5 µM (active).

`CCCCC(CC)C(=O)O` (stereo not given): the Potency result in experiment [1], in [2], in [3], in experiment [10], in experiment [4] and in [5] was “inactive” throughout. Besides, the Potency entry in experiment [6], in experiment [7], in experiment [11], in experiment [12], in [8] and in [9] was “inactive” throughout.

In the case of `CCCCCCCCCCCCCCCC[N+](C)(C)Cc1ccccc1`, the Potency is 31.9 µM (active) and 8.86 µM (active) and 26.6 µM (active) in experiment [1]; 45 µM (active) and 17.7 µM (active) and 21.3 µM (active) in [2]; 56.7 µM (active) and 49.8 µM (active) and 21.3 µM (active) in experiment [3]; 25.3 µM (active) and 39.6 µM (active) in [4]; 70.8 µM (active) and 55.5 µM (active) and 29.8 µM (active) in experiment [5]; 56.2 µM (active) and 27.8 µM (active) and 13.3 µM (active) in experiment [6]. Further, the Potency in experiment [7] was 40.1 µM (active) and 49.8 µM (active) and 23.9 µM (active); in experiment [8], 17.9 µM (active) and 14 µM (active) and 4.25 µM (active); in [9], 79.4 µM (active) and 62.2 µM (active) and 29.8 µM (active); in [13], 56.2 µM (active) and 27.8 µM (active) and 23.7 µM (active).

Regarding `O=C1c2c(O)cccc2Cc2cccc(O)c21`, the Potency entry in experiment [1], in experiment [2], in experiment [3], in experiment [4], in experiment [5] and in experiment [6] was “inactive” throughout. Besides, the Potency result in [7], in [11], in [12], in experiment [8] and in experiment [9] was “inactive” each time.

As for `CCCCCCCC(=O)OCC(COC(=O)CCCCCCC)OC(=O)CCCCCCC`, the Potency result in [1], in experiment [2], in [10], in [4], in [5] and in experiment [6] was “inactive” throughout. The Potency entry in experiment [7], in experiment [11], in experiment [12], in experiment [8], in experiment [9] and in experiment [13] was “inactive” each time. Also, the Potency result in experiment [14] was “inactive”.

Turning to `C[C@](N)(Cc1ccc(O)c(O)c1)C(=O)O`, the Potency entry in [1], in experiment [2], in experiment [10], in [4], in [5] and in [6] was “inactive” in each case. In addition, the Potency entry in experiment [7], in experiment [11], in experiment [12], in experiment [8], in experiment [9] and in experiment [14] was “inactive” throughout. Besides, the Potency entry in experiment [16] is “inactive”. In addition, the outcome in [15] was inactive.

As to `O=c1[nH]cc(F)c(=O)[nH]1`, the Potency result in experiment [1], in experiment [2], in [10], in experiment [4], in experiment [5] and in [7] was “inactive” each time. The Potency result in experiment [11], in experiment [9] and in [16] was “inactive” in each case. Also, the Potency was 4.49 µM (active) and inactive in experiment [6]; 28.2 µM (active) in experiment [12]; 45.3 µM (active) and inactive in experiment [8]. Moreover, the compound was classed as inactive in [15].

As for `CC(C)NCC(O)c1ccc(O)c(O)c1` (stereo not given), the Potency entry in experiment [1], in experiment [2], in [10], in [4], in experiment [5] and in experiment [6] was “inactive” in each case. In addition, the Potency result in experiment [7], in experiment [11], in experiment [12], in [8], in [9] and in experiment [16] was “inactive” in each case. Also, the compound was called inactive in [15], in [17] and in experiment [18].

Consider `CC(O)(P(=O)(O)O)P(=O)(O)O`, for which the Potency entry in [1], in [2], in experiment [10], in experiment [4], in experiment [5] and in experiment [7] was “inactive” in each case. Also, the Potency result in experiment [11], in [12], in [8] and in experiment [9] was “inactive” each time.

As for `CN(C)C(=O)Nc1ccc(Cl)c(Cl)c1`, the Potency entry in experiment [1], in experiment [2], in experiment [10], in experiment [4], in [5] and in experiment [6] was “inactive” throughout. Further, the Potency result in experiment [7], in experiment [11], in experiment [8], in [9], in [13] and in [14] was “inactive” throughout. The Potency result in [12] was “inactive and 19.5 µM (active)”.
